From PubChem BioAssay
In the library only some 10% were active in any assay of this set; here they are far more common.
CtBP-E1A inh: CtBP/E1A binding inhibition; activity change, % (no concentration beside the values); 340,000 compounds, 0.49% hits; AID 651724; AlphaScreen GST-E1A/His-CtBP binding, 1536-well; active compounds read low; in the data active means activity change below about -65%; inconclusive means mostly about -30% to -63%; further: on the % scale 0 is the no-effect control and ±100 the full control effect
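GST-E1A and His-tagged CtBP (125 nM each as 5X stock) were preincubated with pin-transferred compound for 2 h at 37 °C in the dark, then glutathione donor and nickel acceptor beads were added for 1 h before AlphaScreen reading.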
G9a block: blocks human histone lysine methyltransferase G9a; Q96KQ7; G9a H3K9 monomethylation, AlphaScreen, 2 h; Potency, µM (titrated, usually from 102 µM), without a hit: at the top dose activity, negative = inhibition, usual class: inhibitors; 350,000 compounds, 8.8% hits; AID 504332; further: potency means the concentration at half of the fitted maximal effect; on the % scale 0 is the no-effect control and ±100 the full control effect; nearly all actives have a fitted effect of over 75% in size
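AlphaScreen detection with an anti-monomethyl H3K9 antibody quantified product after a 2 h room-temperature reaction containing 500 nM biotinylated H3K9 peptide, 20 µM SAM and 20 nM enzyme, which had been preincubated 15 min with compound.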
JMJD2A Tudor inh: JMJD2A Tudor domain (human) inhibition. AID 504339. AlphaScreen JMJD2A-Tudor / H3K4me3 peptide binding. 390,000 compounds, 4.4% hits. O75164. Potency, µM (series often up to 114 µM), inactives show at the highest dose activity change, negative = inhibition, usual class: inhibitors; further: potency means the concentration at half of the fitted maximal effect; on the % scale 0 is the no-effect control and ±100 the full control effect; nearly all actives have a fitted effect of over 50% in size
BAZ2B block: BAZ2B (human) inhibition. Q9UIF8. AlphaScreen BAZ2B-H3K14Ac peptide displacement. Potency, µM (doses to about 114 µM), inactives show top-dose activity change, negative = inhibition, usual class: inhibitors. 360,000 compounds, 4.4% hits; further: potency means the concentration at half of the fitted maximal effect; on the % scale 0 is the no-effect control and ±100 the full control effect; nearly all actives have a fitted effect of over 60% in size
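AlphaScreen displacement: compounds (up to 110uM) incubated 30 min at room temperature with a preformed 50 nM BAZ2B/50 nM biotinylated H3K14Ac peptide complex in PBS pH 7.4 with Tween-20. Donor and acceptor beads at 10 ug/mL final added, 20 min light-protected before reading.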
Six1-Eya2 inh: Six1/Eya2 interaction inhibition; Q15475+O00167; activity change, % (concentration not given with the values); AlphaScreen GST-Six1/His-Eya2 binding, biochemical; active compounds read low; AID 651725; 360,000 compounds, 0.56% hits; in the data active means activity change below about -65%; inconclusive means mostly about -30% to -63%; further: on the % scale 0 is the no-effect control and ±100 the full control effect
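Homogeneous AlphaScreen proximity assay pairing GST-Six1 with His-tagged Eya2 (added as 5X mix: 250 nM and 500 nM) in 50 mM Tris pH 8.0, 300 mM NaCl, 1 mM TCEP. Glutathione donor and nickel acceptor beads; 1 h, 37 °C, dark.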
HP1b binding inh: HP1-beta chromodomain-methylated histone interaction inhibition; 390,000 compounds, 0.56% hits; P83916; AlphaScreen HP1-beta / biotin-H3K9me3 peptide binding; Potency, µM (titrated, usually from 114 µM), for the others: top-dose activity change, negative = inhibition, actives largely listed as inhibitors; further: potency means the concentration at half of the fitted maximal effect; nearly all actives have a fitted effect of over 70% in size
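AlphaScreen: HP1-beta (50 nM) preformed 30 min with biotin-H3(1-18)K9me3 peptide (50 nM) in PBS pH 7.4, 0.01% Tween-20. Compound added for 30 min at RT, then streptavidin donor/nickel chelate acceptor beads (10 ug/mL) for 30 min.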
Numbers without * were called inactive; ? = inconclusive; nt = not tested or not shown; ! = not active in a repeat; [ ] = another dose, or the depositor's remark. Unless noted, the call rests on the fitted dose curve; in most records, active means well fitted inhibition curve with a large enough effect; inconclusive means small, poorly fitted or top-dose-only effect; inactive means no such curve, though single readings can be large or run the other way.

SMILES	CtBP-E1A inh	G9a block	JMJD2A Tudor inh	BAZ2B block	Six1-Eya2 inh	HP1b binding inh
OC(CNC1CCCc2ccccc21)COc1c(Cl)cccc1Cl (stereo not drawn)	5.3	7.94µM*	5.62µM*	39.8µM*	5.7	6.8%
CC(=O)c1ccc(OCCCC(=O)Nc2ccc(S(=O)(=O)N3CCOCC3)cc2)cc1	0.4	5.0%[0.501 µM]	-3.4%	7.8%	-0.4	21.4%
O=C(Nc1cccnc1Cl)c1cccs1	8.3	-11.0%[59 µM]	-8.4%	5.0%	7.5	25.4%
CSc1ncc(CN2CCc3c([nH]c4ccccc34)C2c2cccc(O)c2)cn1 (stereo not drawn)	0.5	nt	?	39.8µM*	-12.1	-19.9%
NC(=O)CSc1ncc(-c2ccc([N+](=O)[O-])cc2)[nH]1	-6.8	?	-12.7%	-2.8%	-17.1	23.8%
COc1ccc(C2=NO[C@@H]3C(=O)N(c4ccc5c(c4)OCCO5)C(=O)[C@H]23)cc1OC	3.2	-30.7%[12.7 µM]	25.4%	3.0%	0.4	15.9%
O=C(NNc1cc(Cl)cc(Cl)c1)c1cccs1	0.4	28.2µM*	-8.3%	-16.1%	3.8	46.5%
COc1cc(OC)nc(Nc2nc(C(N)Cc3ccc(C(F)(F)F)cc3)cs2)n1 (stereo not drawn)	-10.0	nt	nt	nt	-5.9	nt
COc1ccc(C(=O)NC(=S)Nc2nnn(C)n2)cc1	1.5	3.55µM*	31.6µM*	50.1µM*	0.5	-36.9%
O=C(COC(=O)C1CCN(S(=O)(=O)c2ccccc2)CC1)NCCc1ccccc1	nt	9.5%[12.7 µM]	-7.8%	-0.9%	-0.4	29.1%
CCN1/C(=C/C=C/c2oc3ccc(-c4ccccc4)cc3[n+]2CC)Oc2ccc(-c3ccccc3)cc21	18.8	nt	?	28.2µM*	11.9	-19.7%
O=C(O)[C@H]1C(=CCO)O[C@H]2CC(=O)N12	nt	-20.9%[2.33 µM]	nt	nt	nt	nt
O=C(COC(=O)Cc1c(Cl)cccc1Cl)Nc1ccc2[nH]c(=O)[nH]c2c1	-2.7	50.1µM*	-13.8%	-1.4%	-22.7	16.1%
CC(=O)Nc1nc(C)nc(C)c1C(C)=O	5.7	-25.9%	-16.4%[11.4 µM]	10.5%	4.1	64.0%
COc1cc2c(cc1OC)CN(C(=O)CCc1c[nH]c3ccccc13)[C@H](C(=O)O)C2	nt	70.8µM*	-3.0%	-18.2%	-2.6	34.0%
CCOC(=O)CCc1c(C)n[nH]c1C	4.5	-28.3%	-18.1%	-18.1%	4.6	26.6%
COc1ccc(C2/C(=C(/O)c3ccc(C)cc3)C(=O)C(=O)N2c2ccccn2)cc1 (stereo not drawn)	7.2	44.7µM*	-22.0%	-12.9%	0.5	2.8%
COCCSc1ccccc1C(=O)Nc1cc(C)cc(C)c1	nt	4.47µM*	0.6%	0.0%	0.6	51.8%
Cc1[nH][nH]c(=O)c1C(c1ccc(-c2ccc(Cl)cc2Cl)o1)c1c(C)[nH][nH]c1=O	nt	7.08µM*	nt	?	nt	nt
Cc1sc(N/N=C/c2ccco2)nc1-c1ccccc1	nt	?	?	?	-4.8	-19.6%
Cc1ccc(C(=O)CSc2nnc(CNc3nc(-c4ccccc4)cs3)n2C)cc1	-26.4	35.5µM*	-28.1%[11.4 µM]	?	?	18.5%
COc1ccc2nc3ccccc3nc2c1N	?	1µM*	39.8µM*	28.2µM*	?	39.8µM*
Fc1ccc(C(OCCCc2cnc[nH]2)c2ccc(F)cc2)cc1	nt	44.7µM*!	nt	nt	nt	nt
Cc1nnc(NC2=NCCC2)s1	0.1	28.2µM*	79.4µM*	-27.9%	5.0	-6.3%
CCn1nc(NC(=O)Cc2ccc(OC)cc2)c2cc3cc(C)ccc3nc21	nt	44.7µM*	-8.6%	-4.4%	6.7	22.8%
SMILES	CtBP-E1A inh	G9a block	JMJD2A Tudor inh	BAZ2B block	Six1-Eya2 inh	HP1b binding inh
COc1ccc(CNCCC(c2ccc(OC)cc2)c2ccccc2OC)cc1 (stereo not drawn)	-1.2	16.3%	-25.0%	-15.2%	-2.4	51.7%
C=CCn1c(CCC(O)COCCC)n[nH]c1=S (stereo not drawn)	12.7	-33.9%	22.4µM*	-27.2%	-9.5	25.8%
O=[N+]([O-])c1cc(-c2ccc(/C=N\n3cnnc3)o2)cc([N+](=O)[O-])c1	-4.3	44.7µM*	?	-37.6%	-20.2	?
Cn1c(SCC(=O)N2CCN(Cc3ccccc3)CC2)nnc1-c1ccncc1	2.3	11.2µM*	-9.7%	-0.8%	-1.0	30.2%
O=C(O)C1Nc2c(cccc2C(F)(F)F)C2C=CCC12 (stereo not drawn)	nt	2.51µM*	nt	39.8µM*	nt	nt
COc1cccc2cc(-c3nc4sc(C(=O)Nc5ccc(F)cc5F)c(C)c4c(=O)[nH]3)c(=O)oc12	nt	-1.1%[59 µM]	-20.1%	-16.3%	nt	46.0%
COC(=O)C1=C(C)N(CCc2ccc(OC)c(OC)c2)C(=O)/C1=C\N(C)C	-1.2	44.7µM*	-5.5%	-3.3%	-2.5	45.8%
Cc1ccccc1NS(=O)(=O)c1ccc2[nH]cc(C(=O)N(C)Cc3ccco3)c(=O)c2c1	-0.5	nt	?	56.2µM*	-23.5	-28.7%
CC(O)(c1ccccc1)c1nc(-c2ccc3c(c2)OCO3)cs1 (stereo not drawn)	-17.3	nt	nt	nt	-4.1	nt
COc1ccc(-c2cc(=O)c3cc(C)ccc3[nH]2)cc1	7.2	?	-14.3%	-2.6%	3.3	42.1%
CC(=O)/C(C#N)=C1\NC(=O)C(Cc2ccccc2)S1 (stereo not drawn)	-1.5	7.5%[0.0925 µM]	-8.2%	-3.0%	0.4	32.7%
C=CCC(C=C)S(=O)(=O)c1ccc(C)cc1 (stereo not drawn)	-2.4	-25.4%[59 µM]	2.9%	0.8%	6.1	48.9%
O=C(N/C(=C/c1ccco1)C(=O)N1CCCCCC1)c1cccs1	-1.5	?	-17.0%	-10.8%	-15.3	4.7%
Cc1cc(/C=C2\SC(=S)NC2=O)c(C)n1-c1ccc(O)cc1	-20.4	nt	-15.4%[11.4 µM]	39.8µM*	-21.1	?
CCOC(=O)C1CCN(c2cc3c(cc2NC(=O)c2ccccc2F)n(C)c(=O)n3C)CC1	-8.4	8.1%[0.0925 µM]	-22.6%	50.1µM*	-0.2	12.4%
CN(C)CCCN(C(=O)c1ccc2c(c1)CCCC2)c1nc2cc3c(cc2s1)OCO3	?	nt	?	?	-23.4	-12.7%
